Screen size: about 1,900 compounds; about 50 (3%) showed an effect of 50% or more. The entries come from a sample that favours strong results as a whole.

The target in this experiment is p38/MK2 protein–protein interaction (VF-p38α / GST-MK2) (Homo sapiens, UniProt Q16539). In words: primary screen, percent of control activity; higher = less effect of the substance. Also on record: species or system HEK293T cell lysate transfected with VF-p38α and GST-MK2; unclear (methods say 'quintuplet replicates'). How it is done: The TR-FRET assay was conducted in a 1536-well plate (Corning, catalog no. 3724) with HEK293T cell lysate transfected with VF-p38α and GST-MK2. Cell-lysate concentration was optimized with a titration experiment. Anti-Flag-Tb and anti-GST-d2 antibodies (Revvity, catalog no. 61FGBTLB) were used to couple p38α and MK2, respectively. A multiple-drop Combi dispenser (Thermo Scientific) combined reaction mixtures in quintuplet replicates. The TR-FRET signals were measured using a BMG Labtech PHERAstar FSX plate reader and normalized to the percent of DMSO control.
p38/MK2 protein–protein interaction (VF-p38α / GST-MK2), sequence (Q16539 2-360 limits assumed): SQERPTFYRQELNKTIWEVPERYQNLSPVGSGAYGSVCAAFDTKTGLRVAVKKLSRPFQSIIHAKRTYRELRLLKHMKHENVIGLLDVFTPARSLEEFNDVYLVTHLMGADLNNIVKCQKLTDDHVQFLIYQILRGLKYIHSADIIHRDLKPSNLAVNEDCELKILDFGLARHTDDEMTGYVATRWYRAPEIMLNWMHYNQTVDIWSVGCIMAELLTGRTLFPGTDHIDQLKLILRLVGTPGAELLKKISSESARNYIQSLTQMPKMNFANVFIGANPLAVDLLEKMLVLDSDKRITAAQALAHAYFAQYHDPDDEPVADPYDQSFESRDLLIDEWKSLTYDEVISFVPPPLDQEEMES
The compound `NC(=O)N/N=C/c1ccc([N+](=O)[O-])o1` displayed a Pct of control of 106%. Next, `CC(=O)OC1(C(C)=O)CCC2C3CC(C)C4=CC(=O)CCC4(C)C3CCC21C` (centres unmarked): 87%; `Cc1ccccc1-n1c(Cn2ncc3c(N)ncnc32)nc2cccc(C)c2c1=O`: 93.1%; `C=C1c2cccc(O)c2C(O)=C2C(=O)C3(O)C(O)=C(C(N)=O)C(=O)C(N(C)C)C3C(O)C12.Cl` (centres unmarked): 52.5%.

As for `Cc1cc(OCc2nnc(SC3CCCC3)n2-c2cccnc2)ccc1-c1ccc(S(C)(=O)=O)cc1`, the Pct of control turned out to be 94.4%. In turn, `c1ccc(CNc2nc(NCc3ccccc3)c3ccccc3n2)cc1` registered a Pct of control of 74.5%. Next, `CCOC(=O)[C@H](CCc1ccccc1)N[C@H]1CS[C@H](c2cccs2)CN(CC(=O)O)C1=O.Cl`: 77.1%; `Nc1ccc(-c2ccc3ncc4ccc(=O)n(-c5cccc(C(F)(F)F)c5)c4c3c2)cn1`: 87.9%; `CN1C(=O)CCS(=O)(=O)C1c1ccc(Cl)cc1` (centres unmarked): 95.4%. `COc1ccc(-c2ccc3ncc4c(c3c2)n(-c2ccc(N3CCNCC3)c(C(F)(F)F)c2)c(=O)n4C)cn1.O=C(O)C=CC(=O)O` registered a Pct of control of 45%. `CC(NC(=O)C(O)c1cc(F)cc(F)c1)C(=O)NC1C(=O)N(C)c2ccccc2-c2ccccc21` (centres unmarked) came in with a Pct of control of 105%. The compound `CC(C)(C)c1cc(C(C)(C)C)c(NC(=O)c2c[nH]c3ccccc3c2=O)cc1O` showed a Pct of control of 111%. As for `COc1c(C)c(C(=O)c2ccc(N)c(C(=O)[O-])c2)n2ccccc12.[Na+]`, the Pct of control is given as 94%. In the case of `CCNCC.O=C(O)Cc1ccccc1Nc1c(Cl)cccc1Cl`, the Pct of control turned out to be 95.1%.

Turning to `COc1cc2nc(N(C)CCCNC(=O)C3CCCO3)nc(N)c2cc1OC.Cl` (centres unmarked), the Pct of control is given as 17.9%. On to `CCOc1nc2cccc(C(=O)O)c2n1Cc1ccc(-c2ccccc2-c2nc(=O)o[nH]2)cc1`, for which the Pct of control worked out at 94.5%. Next, `CC(C)c1ccccc1Cc1cc(C(=O)Nc2ccc(S(=O)(=O)c3ccccc3C(C)(C)C)cc2)c(O)c(O)c1O`: 33.3%. For `O.O.O=c1c(O)c(-c2ccc(O)c(O)c2)oc2cc(O)cc(O)c12`, the Pct of control was 73.1%.

For `CC(=O)OC1(C(C)=O)CCC2C3C=C(C)C4=CC(=O)CCC4(C)C3CCC21C` (centres unmarked), the Pct of control was 106%.

`CC(COc1ccccc1)N(CCCl)Cc1ccccc1.Cl` (centres unmarked) yielded a Pct of control of 85.4%. The figure for `Cc1cc(=O)[nH]c(=S)[nH]1` is 101%. The figure for `CN1CCc2cccc3c2C1Cc1ccc(O)c(O)c1-3.CN1CCc2cccc3c2C1Cc1ccc(O)c(O)c1-3.Cl.Cl.O` (centres unmarked) is 44.4%. On to `CC1CN(CC(=O)Nc2ccc3c(c2)Cc2cccc(-c4cc(=O)cc(N5CCOCC5)o4)c2S3)CC(C)O1` (centres unmarked), for which the Pct of control is 82.7%. The figure for `COc1cc(=C2C=c3ccccc3=N2)[nH]c1=Cc1[nH]c(C)cc1C.CS(=O)(=O)O` is 37.5%; for `CS(=O)(=O)N1CCc2c(-c3cnc(N)nc3)nc(N3CCOCC3)nc21` it is 81.8%; for `Nc1ncnc2c1ncn2[C@@H]1O[C@H](CO)[C@@H](O)[C@@H]1O` [S1784] it is 91.5%. The figure for `CCC(NC(C)C)C(O)c1ccc(O)c(O)c1.CS(=O)(=O)O` (centres unmarked) is 90%. The figure for `N#CC(c1ccc(Cl)cc1)c1c(Cl)cc(-n2ncc(=O)[nH]c2=O)cc1Cl` (centres unmarked) is 72%.

Compound `O=C(Oc1ccc([N+](=O)[O-])cc1)N1CCC(C(O)(c2ccc3c(c2)OCO3)c2ccc3c(c2)OCO3)CC1` had a Pct of control of 94.2%.

On to `CC(=O)O.CC(=O)O.CCC(C)CC(C)CCCCCCCCC(=O)NC1CC(O)C(NCCN)NC(=O)C2C(O)CCN2C(=O)C(C(O)CCN)NC(=O)C(C(O)C(O)c2ccc(O)cc2)NC(=O)C2CC(O)CN2C(=O)C(C(C)O)NC1=O` (centres unmarked), for which the Pct of control is listed as 114%. Next, `CC(=O)CCCCn1c(=O)c2c(ncn2C)n(C)c1=O`: 88.5%.

Turning to `O=C(C=Cc1ccc2ccccc2n1)c1ccncc1`, the Pct of control worked out at 39.1%. The figure for `CS(=O)(=O)Nc1ccc([N+](=O)[O-])cc1Oc1ccccc1` is 95.3%. On to `N#CC(=Cc1ccc(O)c(O)c1)C(=O)NCc1ccccc1`, for which the Pct of control is on record as 95.3%. Next, `CC(C)N(CCC(=O)c1ccc2ccccc2c1)Cc1ccccc1.Cl`: 26.2%.

The compound `O=[N+]([O-])c1ccc2c(c1)S(=O)(=O)C=C2` had a Pct of control of 58.2%.

Consider `CS(=O)(=O)CCNCc1ccc(-c2ccc3ncnc(Nc4ccc(OCc5cccc(F)c5)c(Cl)c4)c3c2)o1`, for which the Pct of control is on record as 88.1%. Next, `CCOC(=O)n1ccn(C)c1=S`: 98.2%; `CN(C)CCc1ccc(O)cc1`: 89.6%; `COC(=O)C1=C(C)NC(C)=C(C(=O)OC)C1c1ccccc1[N+](=O)[O-]`: 87%. As to `CC(=O)NS(=O)(=O)c1ccc(NC(=O)c2ccccc2C(=O)O)cc1`, the Pct of control is given as 96.2%.

For the compound `COc1ccc(S(=O)(=O)N(C(C)=O)c2ccccc2C=Cc2cc[n+]([O-])cc2)cc1`, the Pct of control is listed as 89.4%.

`COC(=O)C1=C(C)NC(C)=C(C(=O)OCCN2CCN(C(c3ccccc3)c3ccccc3)CC2)C1c1cccc([N+](=O)[O-])c1` (centres unmarked) showed a Pct of control of 121%. Regarding `O=C(c1cncc(Br)c1)N1CCC(N2CCCC2)CC1`, the Pct of control turned out to be 85.2%. The compound `Cc1ccc(-n2sc(=O)n(Cc3ccc(F)cc3)c2=O)cc1` displayed a Pct of control of 114%. Next, `CN(C)c1ccc(C(=O)NCCCCCCC(=O)NO)cc1`: 96.2%. The figure for `Nc1cccc(-c2cc3c(Oc4cccc(O)c4)ncnc3[nH]2)c1` is 90.3%. Next, `CCOC(=O)C1=C(COCCN)NC(C)=C(C(=O)OC)C1c1ccccc1Cl.O=S(=O)(O)c1ccccc1` (centres unmarked): 91.6%; `Cc1ccc(Cl)c(Nc2ccccc2C(=O)[O-])c1Cl.[Na+]`: 95.1%; `CS(=O)(=O)c1ccc(C2=C(c3ccccc3)C(=O)OC2)cc1`: 26.5%.

These data come from article PMC12751014, “Non-Catalytic Inhibitors of the p38/MK2 Interface: Repurposing Approved Drugs to Target Neuroinflammation in Alzheimer’s Disease” (Journal of Medicinal Chemistry, 2025).
